Sampled rows, rich in hits. Any-hit rate of the full collection: about 10%.
L3MBTL1 inh: inhibitors of human L3MBTL1 | AlphaScreen L3MBTL1–H3K9me1 peptide binding | Potency, µM (doses to about 57.1 µM), without a hit: at the top dose activity, negative = inhibition, actives largely listed as inhibitors | actives 0.66% (n = 230,000) | AID 485360; further: on the % scale 0 is the no-effect control and ±100 the full control effect; nearly all actives have a fitted effect of over 60% in size
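First, the protein-peptide complex forms for 30 min at room temperature (L3MBTL1 50 nM, biotinylated H3K9me1 peptide 75 nM). Next, compounds are pin-transferred and incubated 30 min. Finally, AlphaScreen beads are added and read after 30 min.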
HP1b chromo inh: inhibitors of HP1-beta chromodomain binding to methylated histone tails | AlphaScreen HP1-beta / biotin-H3K9me3 peptide binding | Potency, µM (highest dose often 114 µM), without a hit: at the top dose activity change, negative = inhibition, hits mostly inhibitors | actives 0.56% (n = 390,000) | AID 540317; further: nearly all actives have a fitted effect of over 70% in size
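HP1-beta protein (50 nM final) preincubated 30 min at room temperature with biotinylated H3(1-18)K9me3 peptide (50 nM) in PBS pH 7.4, 0.01% Tween-20, then compound added for 30 min. AlphaScreen streptavidin donor/nickel chelate acceptor beads (10 ug/mL final), 30 min dark, luminescence read.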
G9a block: blocks human histone lysine methyltransferase G9a; Q96KQ7; G9a H3K9 monomethylation, AlphaScreen, 2 h; Potency, µM (top dose mostly 102 µM), inactives show top-dose activity, negative = inhibition, most hits filed as inhibitors; actives 8.8% (n = 350,000); AID 504332; further: on the % scale 0 is the no-effect control and ±100 the full control effect; nearly all actives have a fitted effect of over 75% in size
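AlphaScreen detection with an anti-monomethyl H3K9 antibody quantified product after a 2 h room-temperature reaction containing 500 nM biotinylated H3K9 peptide, 20 µM SAM and 20 nM enzyme, which had been preincubated 15 min with compound.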
GLS inh: glutaminase GLS (human) inhibition; O94925; GLS enzymatic activity, qHTS titration; Potency, µM (top dose mostly 45.5 µM), without a hit: top-dose activity change, negative = inhibition, usual class: inhibitors; actives 0.21% (n = 410,000); further: on the % scale 0 is the no-effect control and ±100 the full control effect
Target sequence (O94925 whole entry, looked up): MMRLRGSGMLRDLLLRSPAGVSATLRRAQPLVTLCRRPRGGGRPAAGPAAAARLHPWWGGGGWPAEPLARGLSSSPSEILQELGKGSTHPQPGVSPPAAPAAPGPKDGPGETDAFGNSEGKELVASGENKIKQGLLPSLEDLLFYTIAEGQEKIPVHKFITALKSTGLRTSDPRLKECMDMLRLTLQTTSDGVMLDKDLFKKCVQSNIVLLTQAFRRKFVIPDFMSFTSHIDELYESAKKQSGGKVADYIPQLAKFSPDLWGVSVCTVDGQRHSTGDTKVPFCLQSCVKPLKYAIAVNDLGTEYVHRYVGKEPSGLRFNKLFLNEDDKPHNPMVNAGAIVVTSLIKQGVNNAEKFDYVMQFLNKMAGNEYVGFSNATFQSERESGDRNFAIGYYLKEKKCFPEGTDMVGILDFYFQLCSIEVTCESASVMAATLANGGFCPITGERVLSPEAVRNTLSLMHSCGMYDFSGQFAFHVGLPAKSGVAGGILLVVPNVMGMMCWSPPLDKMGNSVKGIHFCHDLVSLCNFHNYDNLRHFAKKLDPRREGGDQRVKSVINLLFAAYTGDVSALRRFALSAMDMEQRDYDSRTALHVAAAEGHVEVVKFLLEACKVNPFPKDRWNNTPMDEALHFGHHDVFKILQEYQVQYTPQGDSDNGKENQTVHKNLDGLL
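Two-point fluorescence kinetic (t0, 30 min RT) for hKGA; glutamate detected via glutamate oxidase–HRP–Amplex Red. Substrate: 1 mM L-glutamine solution; buffer 45 mM KH2PO4, pH 8.2.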
JMJD2A Tudor: JMJD2A Tudor domain (human) inhibition | O75164 | AlphaScreen JMJD2A-Tudor / H3K4me3 peptide binding | Potency, µM (highest dose often 114 µM), inactives show top-dose activity change, negative = inhibition, actives largely listed as inhibitors | actives 4.4% (n = 390,000) | AID 504339; further: on the % scale 0 is the no-effect control and ±100 the full control effect; nearly all actives have a fitted effect of over 50% in size
BAZ2B inh: blocks human BAZ2B; AlphaScreen BAZ2B-H3K14Ac peptide displacement; Potency, µM (highest dose often 114 µM), without a hit: at the top dose activity change, negative = inhibition, usual class: inhibitors; actives 4.4% (n = 360,000); AID 504333; further: on the % scale 0 is the no-effect control and ±100 the full control effect; nearly all actives have a fitted effect of over 60% in size
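AlphaScreen displacement of biotin-H3(5-23)K14Ac peptide (50 nM final) from BAZ2B (50 nM final) in PBS pH 7.4, 0.01% Tween-20; complex preformed 30 min RT, then compounds (top 110 uM) 30 min RT, beads 20 min dark.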
An asterisk follows results filed as active; ? = inconclusive; nt = no result shown; [ ] = remark or other dose. The call rests on the fitted dose curve; in most records, active means well fitted curve in the direction sought with a large enough effect; inconclusive means small, poorly fitted or top-dose-only effect, or another doubt; inactive means no such curve, though single readings can be large; an effect the other way counts as inactive or inconclusive. Potency means the concentration at half of the fitted maximal effect.

SMILES | L3MBTL1 inh | HP1b chromo inh | G9a block | GLS inh | JMJD2A Tudor | BAZ2B inh
CC1=CC(=O)C(C(C)C)=C/C1=N/OS(=O)(=O)c1ccccc1 | -29% | ? | nt | -6% | 45µM* | 14µM*
COc1ccc(N2CCN(C(=O)Nc3ccc(Cl)cc3)CC2)cc1 | nt | 23% | ? | 15% | -5% | 3%
CCS(=O)(=O)N1CCN(C2CCC(c3ccccc3)CC2)CC1 (stereo unspecified) | -4% | nt | 10µM* | nt | nt | 50µM*
Nc1c(C(=O)NC2CCCC2)c2nc3ccccc3nc2n1N | -8% | 26% | 50µM* | 18% | -20% | 12%
Cn1c(CSCc2ccc(Cl)c(Cl)c2)n[nH]c1=S | 0% | -6% | ? | 77% | 89µM* | -8%
COc1ccc(C2Nc3ccccc3C(=O)N2c2ccc(Cl)cc2)cc1COc1ccc(NC(C)=O)cc1 (stereo unspecified) | nt | 19%[57 µM] | nt | nt | -24%[57.1 µM] | nt
COc1cccc(CNCc2cccn2-c2nnc(N3CCN(c4ccccc4)CC3)s2)c1 | nt | -23% | ? | 13% | 50µM* | ?
Nc1nc(C(=O)N2CCOCC2)nn1S(=O)(=O)c1ccccc1 | -3% | 20% | 18µM* | -1% | 20µM* | 50µM*
COc1ccccc1NC(=O)Cn1c(=O)n(CC2CCC(C(=O)NCCc3ccccc3)CC2)c(=O)c2ccccc21 (stereo unspecified) | nt | 18% | -1%[59 µM] | 7% | -16% | 0%
Clc1ccccc1CSc1nnc(-c2ccccn2)n1Cc1ccco1 | -1% | 0% | ? | 3% | 56µM* | 56µM*
COc1ccc(-c2nc(CSc3nncn4c3cc3sccc34)c(C)o2)cc1OC | nt | 8% | -46%[59 µM] | -6% | -21% | -23%
Cc1ccc(N2CC(c3nnc(NC(=O)c4ccco4)s3)CC2=O)cc1Cl (stereo unspecified) | nt | 38% | 13%[59 µM] | -1% | -12% | -1%
O=C(NC(=S)Nc1ccccc1)c1cccs1 | nt | -6% | -12%[59 µM] | -3% | -20% | -35%
COCCN(C(=O)CSc1nnc(-c2ccc(C)c(C)c2)o1)c1c(N)n(CC(C)C)c(=O)[nH]c1=O | 5% | -3% | 79µM* | 0% | -11% | -3%
O=C(O)COc1ccccc1C(Nc1cccnc1)c1cc(Cl)c2cccnc2c1O (stereo unspecified) | nt | ? | 2.8µM* | 36% | 22µM* | 20µM*
Cc1ccc(NS(=O)(=O)c2cc3c(cc2-c2ccsc2)NC(=O)CO3)cc1C | nt | nt | nt | nt | -29% | nt
CN(C)S(=O)(=O)c1cccc(NC(=S)NC23CC4CC(CC(C4)C2)C3)c1 | nt | 3% | 5% | 1% | -22% | -16%
COc1ccc2c(c1)cc1c(=O)n(CC(=O)NC3CCCCC3)nc(C)n12 | nt | 31% | 12%[59 µM] | 22% | -9% | -1%
COc1ccc(C2NC(c3ccc4c(c3)OCO4)=CC(c3ccccc3O)N2)cc1OC (stereo unspecified) | nt | 5%[57 µM] | nt | nt | -20%[57.1 µM] | nt
Cc1ccc2nc(/C(C#N)=N/O)[nH]c2c1 | -6% | 47% | -41%[12.7 µM] | 10% | -10%[11.4 µM] | ?
COc1ccc(-c2ccc(N(C)C)cc2)cc1[C@H]1[C@@H]2C=CCC[C@@]2(C)C(=O)N1Cc1ccccc1 | nt | ? | ? | 3% | 14µM* | 7.9µM*
COC(=O)c1cc(NC(=O)Cc2ccc(OC)c(OC)c2)cc(C(=O)OC)c1 | 2% | 3% | 9% | 55% | 45µM* | 3%
COc1ccc(Cl)cc1NC(=O)C1CCN(S(=O)(=O)c2ccc3c(c2)CCCN3C(=O)C2CCC2)CC1 | nt | 22%[57 µM] | 2%[59 µM] | 2% | -8% | 4%
Cc1ccc(C(=O)C2=C(O)C(=O)N(Cc3cccnc3)C2c2ccc(OC(C)C)cc2)o1 (stereo unspecified) | nt | 21% | nt | -4% | ? | ?
O=P(c1ccccc1)(c1ccccc1)c1cc(S(=O)(=O)O)ccc1O | nt | 35µM* | 35µM* | -16% | 40µM* | 50µM*
O=C1OC2C[C@H]1[C@@H]1C(=O)N(Cc3ccccc3)CCC1C2I (stereo partly specified) | nt | nt | -22%[59 µM] | nt | nt | nt

From PubChem
